HCV NS3h FP: hepatitis C NS3 helicase inhibition, primary screen. NS3h Cy5-dT15 DNA binding, fluorescence polarization. inhibition, % at 100 µM. 1.6% of 16,000 active. AID 687043;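 active means inhibition above the average over every tested compound plus 3 SD, cut at about 40% in these data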
Cy5 interf NS3h: Cy5 fluorescence interference, HCV helicase counter-screen; Cy5-dT15 DNA with NS3h; actives lie on both sides; signal over control mean, under 1 quenches; fluorescence interference ratio at 100 µM; 6% of 16,000 active; AID 720488;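 active means compound fluorescence over control fluorescence at most 0.8, a quencher, or at least a set upper limit, an enhancer; inactive means ratio between 0.8 and the set upper limit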
* = called active by the depositor. Most compounds without a hit are left out; they make up all but 6.8% or so of the library.

SMILES	HCV NS3h FP	Cy5 interf NS3h
Cc1ccc(C(=O)Nc2c(C(=O)Nc3ccccc3)cnn2-c2ccccc2)cc1	12.0	0.927
COc1ccc(/C=C/C(=O)N2CCOCC2)cc1OC	12.4	0.626*
Cc1ccc(-c2nc3cc(NC(=O)C(C)C)ccc3o2)cc1	17.3	1.03
CC(=O)Oc1ccccc1N1C(=O)c2cccc([N+](=O)[O-])c2C1=O	-0.3	1.1
CCOC(=O)N1N=C(c2cccc([N+](=O)[O-])c2)CC1(O)C(F)(F)F (centres undefined)	4.6	1.01
Cc1cc(Cl)ccc1OCC(O)CN1CCCC1 (centres undefined)	1.4	1.08
O=C1/C(=C/c2cccc([N+](=O)[O-])c2)SC(=S)N1c1ccc(F)cc1	5.1	1.01
O=C1c2ccccc2C(=O)C1(Nc1ccc(F)cc1)c1ccccc1	16.6	0.984
O=C1NC(=S)S/C1=C/c1ccc(OCc2ccc(Cl)cc2)cc1	18.7	0.972
O=C(NC1C2CC3CC(C2)CC1C3)c1ccc(Cl)cc1Cl (centres undefined)	7.4	1.04
CCc1ccc(NC(=O)c2ccc(C)c([N+](=O)[O-])c2)cc1	-5.0	1.01
CCOc1ccc(-c2cc(C)n3nc(C(=O)Nc4ccccc4C(=O)OC)cc3n2)cc1	3.7	1.03
Cc1ccc(N2C(=O)CC(NCc3cccc(C(F)(F)F)c3)C2=O)cc1 (centres undefined)	17.6	1.23*
Cc1ccc(-c2nc3cc(Cl)cc(Cl)c3o2)cc1N	7.2	0.997
COc1c(Cl)cc(C(=O)Nc2cc(-c3nc4cc(Cl)ccc4o3)ccc2C)cc1Cl	4.2	1.05
CCC(=O)Nc1nc(C)c(-c2csc(Nc3ccc(N(C)C)cc3)n2)s1	12.6	0.876
COc1cccc(N2C(=O)C(=O)C(=C(O)c3ccccc3)C2c2ccccc2Cl)c1 (centres undefined)	21.3	0.726*
CCCCNC(=O)/C(=C/c1ccc(C)o1)NC(=O)c1ccccc1	16.8	0.66*
Cc1ccc(C2CC(C(F)(F)F)n3nc(C(=O)N4CCN(Cc5ccccc5)CC4)cc3N2)cc1 (centres undefined)	11.0	0.761*
CCOC(=O)c1c(-c2ccc(C)cc2)csc1NC(=O)c1ccccc1F	7.3	1.14
O=C1NC(=S)N/C1=C\c1ccccc1OCc1ccc([N+](=O)[O-])cc1	-5.3	0.67*
Cc1ccc(S(=O)(=O)Nc2ccc(S(=O)(=O)NC(=O)C3CCCCC3)cc2)cc1	11.5	0.724*
S=C(c1ccc(OCc2ccccc2)cc1)N1CCN(c2cccc(Cl)c2)CC1	8.3	1.08
C=C1CSc2nc(=O)c3c4c(sc3n21)CCC4	5.8	0.938
COc1ccc(NC(=O)c2ccc(C)c([N+](=O)[O-])c2)cc1	13.3	0.736*
SMILES	HCV NS3h FP	Cy5 interf NS3h
CCOc1ccccc1NC(=O)c1ccc(C)c([N+](=O)[O-])c1	18.0	0.752*
CC(NC(=O)NC(=O)c1cccc([N+](=O)[O-])c1)C1CC1 (centres undefined)	9.6	0.641*
NC(=O)CN(c1cccc([N+](=O)[O-])c1)S(=O)(=O)c1ccccc1	9.6	0.977
CCOc1cc(OCC)cc(C(=O)Nc2ccc(N3CCOCC3)c(Cl)c2)c1	7.4	0.977
O=C(Nc1ccc(Oc2ccccc2)cc1)c1ccc([N+](=O)[O-])cc1	2.5	1.03
COC(=NS(=O)(=O)c1ccc(Cl)cc1)c1ccccc1	4.1	1.03
COc1ccc(/C=C/C(=O)c2ccc(Cl)cc2)c(OC)c1	3.5	0.973
CCOc1ccc(C(=O)Nc2cc(-c3nc4ccc(C)cc4o3)ccc2Cl)cc1	-11.5	1.03
COc1ccc(NC(=O)c2ccc(CN(c3cc(Cl)ccc3C)S(=O)(=O)c3ccccc3)cc2)c(OC)c1	12.0	0.914
O=C1NC(=S)S/C1=C/c1ccc(OCc2cccc(C(=O)O)c2)cc1	46.1*	0.917
CCOC(=O)c1ccc(N2NC(=O)/C(=C/c3cccc(I)c3)C2=O)cc1	20.2	0.792*
COc1cc(/C=C2/C(=O)ON=C2c2ccc(Cl)cc2)ccc1O	5.8	0.945
CN(C)CCn1c2ccccc2c2nc3ccc([N+](=O)[O-])cc3cc21	-13.0	0.745*
COc1cc2c(cc1NC(=O)c1ccc(I)cc1)oc1ccccc12	-1.9	1.04
CCC(=O)Oc1cc2oc(CC)c(-c3nc(C)cs3)c(=O)c2cc1CC	18.1	0.914
COc1ccc(/C=C/C(=O)NC(C)Cc2ccccc2)cc1OC (centres undefined)	6.4	1.02
CCOc1ccccc1NC(=O)c1ccc(OC)cc1	8.2	1.25*
CCc1cc2c(=O)c(-c3nc4ccccc4s3)c(C)oc2cc1OS(C)(=O)=O	7.0	1.2*
O=C(O)CN1C(=O)c2cccc3c(Br)ccc1c23	6.8	1.05
O=C(Nc1ccc(Cl)cc1Cl)c1ccccc1F	2.2	1.06
CCN1C(=O)/C(=C\c2cc(Cl)c(O)c(Cl)c2)SC1=S	7.2	1.09
CCc1ccccc1NC(=O)c1c(NC(=O)c2cccs2)sc2c1CCCCC2	7.0	1.07
CCCC1=NN(c2ccc([N+](=O)[O-])cc2)C(=O)/C1=C\c1ccc(F)cc1	7.7	1.01
O=C1NN(c2ccccc2)C(=O)/C1=C/c1ccc(-c2ccc(F)cc2)o1	7.3	0.985
COc1ccccc1NC(=O)CN(c1ccc(C)cc1)S(=O)(=O)c1ccc(SC)cc1	19.5	0.694*
SMILES	HCV NS3h FP	Cy5 interf NS3h
COC(=O)CN(c1cc(OC)ccc1OC)S(C)(=O)=O	0.6	1.18
COC(=O)/C(=C/C(=O)c1ccc([N+](=O)[O-])cc1)Nc1ccc(Br)cc1	0.0	1.01
O=C(CC1S/C(=N/N=C\c2cccs2)NC1=O)Nc1ccc(Cl)c(Cl)c1 (centres undefined)	-12.7	1.03
O=C(Nc1cccc2ccccc12)c1cc(Br)ccc1Cl	19.4	1.01
CCOC(=O)C1=C(O)/C(=C/c2ccc(OC)c(OC)c2)SC1=Nc1ccc([N+](=O)[O-])cc1	-37.3	0.986
COC(=O)C(CCCC(C(=O)OC)C(=O)OC)C(=O)OC	2.2	0.678*
O=C1N=c2ccccc2=C1c1sc(=S)[nH]c1O	-5.0	1.12
COC(=O)c1cc(C(=O)NCc2ccc(OC)cc2)cc([N+](=O)[O-])c1	9.9	0.962
CCOc1ccc(C2=C/C(=C/c3cccs3)C(=O)O2)cc1	43.8*	0.99
O=C(c1ccccc1)N1CCN(C(=O)c2nn3c(C(F)(F)F)cc(-c4cccs4)nc3c2Br)CC1	9.6	0.71*
Cc1ccc(C(=O)O)cc1N1C(=O)C2C3C=CC(C3)C2C1=O (centres undefined)	-2.7	1.06
Cc1ccc(C(=O)N/C(=C/c2cccnc2)c2nc3ccccc3[nH]2)cc1	-7.5	0.797*
N#Cc1cc([N+](=O)[O-])ccc1N=Cc1ccc(C#Cc2ccccc2)cc1	9.7	0.793*
COc1ccccc1CC1CC(=O)N(c2ccc(I)cc2)C1=O (centres undefined)	0.3	0.997
O=C(c1ccc(S(=O)(=O)N2CCCC2)cc1)N1CCN(c2ccccc2)CC1	4.1	0.912
O=C(O)/C=C/c1cccc(NS(=O)(=O)c2ccccc2)c1	1.3	1.06
O=C(Nc1cccc(O)c1)/C(=C\c1cccs1)NC(=O)c1ccccc1	3.2	0.99
CCOc1ccc(/C=C2\N=C(c3ccccc3F)OC2=O)cc1	52.6*	1.01
COc1cc(/C=C2\SC(=S)N(CC(C)C)C2=O)ccc1O	17.3	0.798*
CSc1ccc(S(=O)(=O)N(CC(=O)Nc2cccc(Br)c2)c2ccc(C)cc2)cc1	10.5	0.853
